What all share (experiment): qHTS profiling for inhibitors of Plasmodium falciparum proliferation (AID 504749); note: nearly all actives have a fitted effect of over 60% in size
Holding throughout (conditions): P. falciparum in erythrocytes, SYBR Green DNA, 72 h; series mostly up to 28.7 µM

For one experiment, the system named is CP305. In short, it runs like this: (§1)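 Quantitative HTS: compounds pinned into medium, infected erythrocytes added (0.3% parasitemia, 2.5% hematocrit), 72 h culture at 37 C under 5% CO2. Saponin/Triton lysis with SYBR Green I, overnight RT, then fluorescence read.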
The next experiment relates to CP315. In short, it runs like this:
as §1

Another experiment concerns CP325. In short, it runs like this:
as §1

The next experiment deals with CP329. In short, it runs like this:
as §1

Another experiment has as its system CP335. In short, it runs like this: as §1
Another experiment has as its system DFO2036. In short, it runs like this:
as §1

The next experiment concerns DIV14. In short, it runs like this:
as §1

Another experiment concerns DIV17. In short, it runs like this:
as §1

The subject of the next experiment is DIV30. In short, it runs like this: as §1
A further experiment has as its system Dd2. In short, it runs like this: as §1

Records with an inconclusive call do not appear. Calls of active or inactive are those of the source. Calls come from the whole dose curve; as a rule, active = well fitted inhibition curve with a large enough effect; inconclusive = small, poorly fitted or top-dose-only effect; inactive = flat fitted curve, though single readings scatter.

These results are taken from PubChem BioAssay (NCATS).
Potency is the fitted concentration of half-maximal effect.

`CCCCCCCCCCCCCC[N+](C)(C)C`: the Potency in the experiment with CP305 was 5.36 µM (active); with CP315 it was 5.36 µM (active); with CP325 it was 6.01 µM (active); with CP329, 5.36 µM (active); with CP335, 4.26 µM (active); in the experiment on DFO2036 it was 4.47 µM (active). Also, the Potency with DIV14 is 6.75 µM (active); in the experiment on DIV17 it was 7.57 µM (active); with DIV30 it was 6.75 µM (active); in the experiment with Dd2, 6.31 µM (active).
On to `O=[N+]([O-])c1ccc(O)c2ncccc12`, for which the Potency in the experiment on Dd2 was 12.6 µM (active).
Turning to `CN1CCC(Nc2ncc3ncnc(Nc4ccc(F)c(Cl)c4)c3n2)CC1`, in the experiment on CP315, the Potency result was “inactive”. Further, the Potency is 9.53 µM (active) in the experiment on CP335, 10.7 µM (active) with DIV14, 8.49 µM (active) in the experiment on DIV17 and 7.94 µM (active) in the experiment with Dd2.
Regarding `CC(NCCC(c1ccccc1)c1ccccc1)c1ccccc1` (centres undefined), the Potency with CP305 was 13.5 µM (active); in the experiment on CP325, 15.1 µM (active); with CP335, 4.78 µM (active); with DIV14, 5.36 µM (active); in the experiment with DIV17 it was 6.01 µM (active); with DIV30, 8.49 µM (active). For the same molecule, the Potency in the experiment on Dd2 is 8.91 µM (active).
With `CCCCCCCCCCCCCCCC[N+](C)(C)Cc1ccccc1`, the Potency in the experiment on CP325 was 9.53 µM (active); in the experiment with CP329 it was 10.7 µM (active); with CP335, 12 µM (active); in the experiment on DFO2036, 2.82 µM (active); in the experiment on DIV14 it was 8.49 µM (active); in the experiment on DIV17 it was 8.49 µM (active). Further, the Potency with DIV30 is 15.1 µM (active).
`CN1CCCN(C(c2ccccc2)c2ccc(Cl)cc2)CC1` (centres undefined): the Potency entry in the experiment with CP315 is “inactive”. Also, the figures for the Potency in the experiment on CP335, in the experiment with DIV14 and in the experiment on DIV17 were 12 µM (active), 1.69 µM (active) and 1.51 µM (active), respectively.
Consider `O=S(=O)(O)c1ccc2nc(-c3ccccc3)[nH]c2c1`, for which the Potency entry with CP305, in the experiment on CP315, in the experiment on CP325, in the experiment with CP329, in the experiment with CP335 and in the experiment with DFO2036 was “inactive” throughout. In addition, the Potency result with DIV17, with DIV30 and in the experiment on Dd2 was “inactive” each time.
As to `CCCCCCCCCCCCCCCC[n+]1ccccc1`, the Potency with CP305 was 6.75 µM (active); with CP325, 5.36 µM (active); in the experiment with CP329, 7.57 µM (active); with CP335 it was 6.75 µM (active); in the experiment with DFO2036, 5.62 µM (active); in the experiment on DIV14, 6.75 µM (active). The Potency in the experiment with DIV17 is 6.75 µM (active); with DIV30 it was 13.5 µM (active); in the experiment with Dd2, 10 µM (active).
`O=C(Nc1ccc(Cl)cc1)Nc1ccc(Cl)c(Cl)c1`: the Potency with CP305 is 4.78 µM (active); in the experiment on CP325, 4.26 µM (active); in the experiment with CP329 it was 8.49 µM (active); in the experiment on CP335, 3.38 µM (active); in the experiment on DFO2036, 2.82 µM (active); in the experiment on DIV14, 1.35 µM (active). For the same molecule, the Potency in the experiment with DIV17 was 0.953 µM (active); in the experiment with DIV30, 1.69 µM (active). Also, in the experiment with CP315, the Potency result was “inactive”.
In the case of `Nc1ncnc2nc[nH]c12`, the Potency result in the experiment on CP305, in the experiment on CP315, in the experiment on CP325, in the experiment on CP329, with CP335 and with DFO2036 was “inactive” throughout. The Potency entry in the experiment on DIV14, in the experiment with DIV17, in the experiment with DIV30 and in the experiment with Dd2 was “inactive” in each case.
For `Nc1c2ccccc2nc2ccccc12`, the Potency in the experiment on DFO2036 is 5.01 µM (active); in the experiment with DIV14, 8.49 µM (active); in the experiment on DIV17 it was 7.57 µM (active); with DIV30, 15.1 µM (active); in the experiment on Dd2, 12.6 µM (active).
For `Nc1ccc2cc3ccc(N)cc3nc2c1`, the Potency was 6.01 µM (active) in the experiment with CP335, 6.01 µM (active) with DIV14 and 12 µM (active) with DIV17.
